Key:
Format in all cases: functional
Plasmodium falciparum [1] = experiment: GSK_TCMDC: Inhibition of Plasmodium falciparum 3D7 in whole red blood cells, using parasite LDH activity as an index of growth. Test compounds present at 2uM
Plasmodium falciparum [2] = experiment: GSK_TCMDC: Inhibition of Plasmodium falciparum Dd2 in whole red blood cells, using parasite LDH activity as an index of growth. Test compounds present at 2uM
HepG2 = experiment: GSK_TCMDC: Percent inhibition of human HepG2 cell line. Test compounds present at 10uM.

Structure (SMILES) | Inhibition (Plasmodium falciparum [1]) [%] | Inhibition (Plasmodium falciparum [2]) [%] | Inhibition (HepG2) [%]
COc1cc2c(cc1C(F)(F)F)N(C(=O)Nc1cc(-c3ccncc3)cc(-c3cccnc3)c1)CC2 | 95 | 50 | 64
Cn1c(CN2CCC(N3CCc4cc(NC(=O)c5ccco5)ccc43)C2)cc2ccccc21 (stereo not drawn) | 91 | 92 | 0
Nc1nc(N)c2c(ccc3c2ccn3Cc2ccccc2)n1 | 96 | 94 | 64
O=C(c1cccc(-c2noc(C(F)(F)F)n2)c1)N1CCN(c2ccncc2)CC1 | 90 | 56 | 14
C=CCOc1ccc(C(=O)Nc2nonc2-c2ccc(OC)c(OC)c2)cc1 | 100 | 91 | 2
CC(C)NCC(O)COc1ccc(Cc2ccc(OCC(O)CNC(C)C)cc2)cc1.Cl (stereo not drawn) | 100 | 18 | 0
Cc1ccc(NC(=O)c2cccc(CN3CCCN(Cc4cccc(O)c4)CC3)c2)cc1C.O=C(O)C(F)(F)F | 95 | 31 | 19
CN/C(=C\[N+](=O)[O-])NCCSCc1cc(C)c(CN(C)C)s1 | 98 | 96 | 48
CC1CN(c2nc(NCCc3ccc(O)cc3)nc(NCc3ccccc3-c3ccc(C(F)(F)F)cc3)n2)CC(C)N1 (stereo not drawn) | 100 | 68 | 24
CCc1c(C)nc(-n2nc(C)cc2NC(=O)C(CC)c2ccccc2)[nH]c1=O (stereo not drawn) | 97 | 93 | 41
Cl.N#Cc1ccc2c(c1)CCN(CCC1CCC(NC(=O)Nc3ccncc3)CC1)C2 (stereo not drawn) | 85 | 3 | 6
